Experimental data as given in PubChem BioAssay (Tox21).
Results filed as inconclusive are left out. Activity calls are given as the source filed them. Unless noted, calls come from the whole dose curve; as a rule, active = well fitted curve in the direction sought with a large enough effect in the repeat runs; inconclusive = weak or mixed curves; inactive = no such curve, though single readings can be large; an effect the other way counts as inactive or inconclusive.

Key:
[1] = qHTS assay to identify small molecule antagonists of the vitamin D receptor (VDR) signaling pathway - cell viability counter screen (AID 743225); note: nearly all actives have a fitted effect of over 50% in size
Method in brief: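 HEK293T VDR-bla; cpd + 1a,25-(OH)2D3 3 nM final, 16 h 37C/5% CO2; B/G FRET substrate 2 h RT; then CellTiter-Glo 30 min RT, luminescence.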

[2] = qHTS assay to identify small molecule agonists of the NFkB signaling pathway (AID 1159509; active = well fitted curve in the direction sought with a large enough effect in the signal ratio in the repeat runs, not every such curve was filed as active; the % refers to the signal ratio; note: series mostly up to about 61 µM)
Method in brief: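 After overnight attachment, reporter cells received test compounds, DMSO or positive controls and were incubated 5 hr at 37 C. FRET substrate was then added for 1.5 hr at room temperature before dual-emission fluorescence reading.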

[3] = qHTS assay to identify small molecule agonists of the endoplasmic reticulum stress response signaling pathway (AID 1159516; active = well fitted activation curve with a large enough effect in the signal ratio in the repeat runs, not every such curve was filed as active; the % refers to the signal ratio)
Method in brief: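 ER stress element reporter (bla) in HeLa. 1,500 cells/well, overnight attachment; 5 hr compound; 2 hr RT substrate; dual-emission fluorescence.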

[4] = qHTS assay to identify small molecule agonists of the endoplasmic reticulum stress response signaling pathway - cell viability counter screen (AID 1159517; calls by dose curve;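 note: HeLa cells carrying an ER stress response element beta-lactamase reporter; series mostly up to about 61 µM; nearly all actives have a fitted effect of over 50% in size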)
Method in brief: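 Luminescence readout: CellTiter-Glo, 30 min RT, same wells as the ESRE-bla reporter read. HeLa ESRE-bla, 1,500 cells/well, o/n 37 C; cpd 5 hr 37 C/5% CO2.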

[5] = molecular target: Nuclear receptor ROR-gamma (Homo sapiens) (UniProt P51449); assay: qHTS assay to identify small molecule antagonists of the retinoid-related orphan receptor gamma (ROR-gamma) signaling pathway (AID 1159521;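 note: CHO cells with doxycycline inducible ROR-gamma driving an RORE luciferase reporter; top concentration of the series differs between compounds; nearly all actives have a fitted effect of over 50% in size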)
Method in brief: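 Cells were plated, rested 4 h at 37 C, exposed to compounds for 2 h, then given 1 uM final doxycycline hyclate to induce RORγ expression. After 16 h, ONE-Glo luminescence from the ROR response element reporter was measured.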

[6] = qHTS assay to identify small molecule agonists of the AP-1 signaling pathway - cell viability counter screen (AID 1159525; calls by dose curve; note: nearly all actives have a fitted effect of over 55% in size)
Method in brief: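 ME-180 AP-1-bla, 2500 cells/well, Opti-MEM + 0.5% dialyzed FBS; overnight 37 °C; cpd 15-pt titration, 5 h 37 °C; CellTiter-Glo 30 min RT; luminescence read; normalised to TOAB and DMSO controls.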

[7] = qHTS assay to identify small molecule agonists of the AP-1 signaling pathway (AID 1159526; calls by dose curve)
[8] = qHTS assay to identify small molecule agonists of the RXR signaling pathway - cell viability counter screen (AID 1159529);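 note: HEK 293T cells carrying an RXR-alpha UAS beta-lactamase reporter; series mostly up to about 77 µM; nearly all actives have a fitted effect of over 50% in size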
Method in brief: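 Steps: seed RXR-alpha-UAS-bla HEK 293T cells in assay medium containing 2% charcoal-stripped FBS; incubate 5 hr; add compounds in DMSO; incubate 16 hr at 37 C; after the bla read, add CellTiter-Glo and read luminescence at 30 min.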

[9] = qHTS assay to identify small molecule antagonists of the retinoid acid receptor (RAR) signaling pathway - cell viability counter screen (AID 1159551); note: nearly all actives have a fitted effect of over 35% in size
Method in brief: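 Following overnight attachment, C3RL4 reporter cells received DMSO-dissolved compounds and then retinol (1 uM final). Six hours later at 37 C, ATP content was measured by CellTiter-Glo luminescence.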

[10] = qHTS assay to identify small molecule agonists of the vitamin D receptor (VDR) signaling pathway - cell viability counter screen (AID 743224)
Method in brief: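 VDR-bla cell line, quantitative HTS format; 16 h compound incubation (37C, 5% CO2); ATP-based CellTiter-Glo luminescence measured in the reporter assay wells.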

[11] = qHTS assay to identify small molecule antagonists of the retinoid-related orphan receptor gamma (ROR-gamma) signaling pathway - cell viability counter screen (AID 1159520); note: nearly all actives have a fitted effect of over 50% in size
Method in brief: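 Tet-on ROR gamma CHO cells (1,000/well) were plated 4 hr, given compounds in DMSO for 2 hr at 37 C, then induced with 1 uM final doxycycline for 16 hr. Viability was read as ATP by CellTiter-Glo luminescence after 30 min.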

[12] = qHTS assay to identify small molecule antagonists of the retinoic acid receptor (RAR) signaling pathway (AID 1159552; note: nearly all actives have a fitted effect of over 50% in size)
Method in brief: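 Retinol at 1 uM final stimulated RARE-luciferase expression in C3RL4 cells exposed to test compounds for 6 hr at 37 C. Reduced luminescence, read 30 min after detection reagent, indicated pathway antagonism.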

[13] = qHTS assay to identify small molecule agonists of the retinoic acid receptor (RAR) signaling pathway (AID 1159553); note: potency is the fitted concentration of half-maximal effect
Method in brief: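 Cell line C3RL4, RARE luciferase reporter. Treatment: compounds in DMSO, 6 hr, 37 C, 5% CO2, after overnight plating. Detection: luminescence, 30 min RT after reagent.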

[14] = molecular target: Retinoic acid receptor RXR-alpha (Homo sapiens) (UniProt P19793); assay: qHTS assay to identify small molecule agonists of the RXR signaling pathway (AID 1159527; calls by dose curve; note: nearly all actives have a fitted effect of over 35% in size)
Method in brief: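 Cells plated at 2,000/well, rested 5 hr at 37 C, pin-dosed with DMSO compound solutions, incubated 16 hr, then loaded with B/G FRET substrate for 2 hr at RT before dual-emission fluorescence reading.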

[15] = qHTS assay to identify small molecule agonists of the NFkB signaling pathway - cell viability counter screen (AID 1159515; calls by dose curve; note: series mostly up to about 61 µM; nearly all actives have a fitted effect of over 55% in size)
Method in brief: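 Viability in NFkB-bla ME-180 cells was measured by CellTiter-Glo luminescence, 30 min room temperature, in wells already treated 5 hr with compounds and read for reporter FRET.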

Measured: Potency

Sequence of Retinoic acid receptor RXR-alpha (Homo sapiens) (P19793 whole entry, looked up): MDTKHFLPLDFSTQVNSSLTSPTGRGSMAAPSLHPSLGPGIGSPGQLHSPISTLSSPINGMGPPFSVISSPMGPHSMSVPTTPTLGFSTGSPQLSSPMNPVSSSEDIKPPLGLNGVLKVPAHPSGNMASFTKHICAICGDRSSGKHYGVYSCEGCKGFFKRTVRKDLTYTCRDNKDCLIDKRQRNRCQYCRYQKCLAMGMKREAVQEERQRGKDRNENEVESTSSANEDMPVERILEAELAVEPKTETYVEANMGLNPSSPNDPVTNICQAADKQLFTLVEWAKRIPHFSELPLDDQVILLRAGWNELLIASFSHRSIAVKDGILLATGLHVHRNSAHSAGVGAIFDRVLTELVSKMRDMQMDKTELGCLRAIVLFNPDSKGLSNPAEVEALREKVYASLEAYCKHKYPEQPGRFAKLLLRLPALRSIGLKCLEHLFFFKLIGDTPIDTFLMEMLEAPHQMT

CC(O)C(C)O (centres undefined)
not listed: [10] | [11] | [12] | [13] | [14] | [15]
inactive: all other assays above

O=C(O)c1ccccc1-n1cc(C(=O)O)c(=O)c2cc(Nc3c(F)cc(F)cc3Cl)c(Cl)cc21
not listed: [1] | [5] | [8] | [14] | [15]
inactive: all other assays above

CCOc1ccccc1O
not listed: [10] | [14] | [15]
inactive: all other assays above

CC(COc1ccccc1)NC(C)C(O)c1ccc(O)cc1 (centres undefined)
not listed: [7] | [9] | [10] | [15]
inactive: all other assays above

CCC(C)C1N=C(C)C(C)S1 (centres undefined)
not listed: [2] | [14]
inactive: all other assays above

CC(C)(Cc1c[nH]c2ccccc12)NCC(O)COc1ccccc1C#N (centres undefined)
not listed: [1] | [10] | [14] | [15]
inactive: all other assays above

SCCOCCOCCS
not listed: [2] | [8] | [12] | [13] | [14]
inactive: all other assays above

C=CC(=O)OCCCCCCCCCC
not listed: [2] | [7] | [11] | [15]
inactive: all other assays above

C=C[Si]1(C)O[Si](C)(C=C)O[Si](C)(C=C)O[Si](C)(C=C)O1 (centres undefined)
not listed: [2] | [8] | [10] | [13] | [14] | [15]
inactive: all other assays above

CC(=O)Nc1ccn(C2COC(COC(=O)c3ccccc3)O2)c(=O)n1 (centres undefined)
not listed: [2] | [9] | [10] | [14]
inactive: all other assays above

CCC(=O)O[C@@H]1C[C@H]2CC[C@]1(C)C2(C)C
not listed: [1] | [2] | [7]
inactive: all other assays above

CCCCCCCCOCCCN
not listed: [1] | [2] | [7] | [10] | [11] | [13]
inactive: all other assays above

O=S(=O)(O)c1cc(Cl)c(Cl)cc1Cl
inactive: [10] | [3] | [4] | [11] | [6] | [7] | [8] | [9]

O=P(c1ccccc1)(c1ccccc1)c1ccccc1
not listed: [2] | [5] | [12] | [13] | [14]
inactive: all other assays above

CCOC(=O)CC(O)(CC(=O)OCC)C(=O)OCC
not listed: [2] | [13] | [14] | [15]
inactive: all other assays above

CCCCOC(=O)C(C)Oc1ccc(Oc2ccc(C(F)(F)F)cn2)cc1 (centres undefined)
not listed: [2] | [10] | [14]
inactive: all other assays above

COC(=O)C(C)(C)C
not listed: [2] | [8] | [14]
inactive: all other assays above

O=C1c2ccccc2C(=O)C1c1ccc2cc(S(=O)(=O)O)cc(S(=O)(=O)O)c2n1
not listed: [2] | [13] | [14]
inactive: all other assays above

CC(C)Cc1nccs1
not listed: [2] | [14]
inactive: all other assays above

CC/C=C\CCO
not listed: [2] | [5] | [9] | [12] | [13] | [14]
inactive: all other assays above

C[C@H](N)C(=O)N[C@@H](C)C(=O)NC1[C@H]2CN(c3nc4c(cc3F)c(=O)c(C(=O)O)cn4-c3ccc(F)cc3F)C[C@@H]12 (some centres undefined)
not listed: [1] | [2] | [13] | [14]
inactive: all other assays above

CCCCCCCCNC
not listed: [1] | [2] | [12] | [13] | [14]
inactive: all other assays above

CCOc1ccc2c(c1)C(C)CC(C)(C)N2 (centres undefined)
active: [13] 54.5 µM
not listed: [2] | [14]
inactive: all other assays above
